# From PubChem
# In the library only some 0.73% were active in any assay of this set; here they are far more common.
# Vc quorum ag: quorum light induction in luxS cqsA deficient V. cholerae; V. cholerae BH1578 lux reporter, luminescence, 6 h; activation, % at 18.7 µM; actives 0.16% (n = 350,000); AID 588436; in the data active = activation mostly above about 9.7%, no sharp cut-off
# BioA inh: inhibitors of Mycobacterium tuberculosis BioA enzyme | purified M. tuberculosis BioA enzyme, plate reader | inhibition, % at 9.99 µM | actives 0.096% (n = 360,000) | AID 602481; in the data active = inhibition above about 40%
# TcdB GH inh: blocks C. difficile toxin B glycohydrolase activity; inhibition, % at 9.99 µM; AID 652162; actives 0.24% (n = 350,000); TcdB glycohydrolase enzymatic assay, plate reader; P18177; in the data active = inhibition above about 10%
# Yp Topo-I inh: Y. pestis Topo-I inhibition via cleavage products; actives 0.064% (n = 360,000); activity, % at 10 µM; Y. pestis Topo-I cleavage product accumulation, plate reader; in the data active = activity above about 50%, passing the limit was not always enough
# VHR inh abs: DUSP3 (human) phosphatase inhibition; inhibition, % at 13.3 µM; recombinant VHR phosphatase, pNPP absorbance; actives 0.52% (n = 290,000); P51452; AID 1654; in the data active = inhibition above about 50%
# An asterisk follows results filed as active; i = inactive; x = no result shown.
SMILES,Vc quorum ag,BioA inh,TcdB GH inh,Yp Topo-I inh,VHR inh abs
Cn1cc(C(=O)C(=O)N2CCCc3ccccc32)c2ccccc21,1,-1,3,-8,8
CN(C)c1ccc(Cl)c(NC(N)=S)c1,0,0,27*,-6,x
C/C(CC(=O)Nc1cc(C)ccn1)=N\NC(=O)c1cccc(F)c1,0,3,-1,-2,52*
CCN(Cc1ccccc1)C(=O)c1oc2ccc(C)cc2c1C,-1,0,1,53*,-5
C[C@@H](C(=O)NCc1ccccc1)N1C(=O)C2CC=CCC2C1=O (stereo partly drawn),25*,-1,x,1,-6
CC1=C(C(=O)Nc2ccccc2)C(c2ccc(O)cc2)N2C(=O)CSC2=N1 (stereo not drawn),23*,-1,x,3,15
C[C@@H]1CN([C@H](C)CO)C(=O)c2cccc(N(C)C)c2O[C@@H]1CN(C)C(=O)Nc1ccc(C(F)(F)F)cc1,x,-2,13*,x,x
COc1cc(CCC(=O)N2CCN(c3ccc([N+](=O)[O-])cc3)CC2)cc(OC)c1OC,i,8,0,2,57*
CC(C)CC1NC(=O)N(CC(=O)Nc2ccc3c(c2)CCC3)C1=O (stereo not drawn),0,2,1,7,26
COCC#Cc1ccc([C@@H]2[C@@H](CO)N3C(=O)CN(C(=O)Nc4ccccc4F)C[C@H]23)cc1,x,x,-1,x,x
CCCN(C)C[C@@H]1Oc2cc(C#Cc3cccnc3)ccc2S(=O)(=O)N([C@@H](C)CO)C[C@@H]1C,x,29,0,x,x
CC1Cc2ccccc2N1C(=O)CSc1nnc(NC(=O)Cc2cccs2)s1 (stereo not drawn),x,x,x,x,18
O=C(N1CCN(c2ccccc2)CC1)C(F)(F)C(F)F,2,0,0,-1,52*
CN(CC(=O)Nc1ccccc1Oc1ccccc1)Cc1ccccc1F,0,x,x,60*,-10
Cc1ccc(CNC(=O)CSc2c3c(nc4cc(Cl)ccc24)CCCC3)o1,26*,0,x,0,25
Cc1nc(C)c(C(=O)Nc2cccc(F)c2)s1,i,47*,1,-1,27
C[C@@H]1CN([C@@H](C)CO)C(=O)c2cc(NC(=O)c3ccccc3)ccc2O[C@@H](C)CCCCO[C@H]1CN(C)C(=O)Cc1ccccc1,x,-2,-1,x,x
COC(=O)c1ccc(-n2c(CCC(=O)O)ccc2-c2ccc(C)cc2)cc1,1,6,x,2,x
C=CCc1c(C)nc(SC)nc1Nc1ccc(C(=O)O)cc1,0,-1,x,1,-5
Cc1cc(C(=O)OCC(=O)Nc2c(Cl)cccc2Cl)c(C)o1,i,-2,1,7,x
O=C(CNC(=O)C1COc2ccccc2O1)N/N=C\c1ccccc1Cl (stereo not drawn),i,5,0,8,56*
COc1ccc(C(=O)NNS(=O)(=O)c2ccc(OC)cc2)cc1,0,3,-5,10,58*
C=CCOc1c(Br)cc(/C=C2\SC(=Nc3ccccc3)NC2=O)cc1OC,1,0,0,57*,21
O=C(NCC[C@@H]1CC[C@@H](NS(=O)(=O)c2ccc(Oc3ccccc3)cc2)[C@@H](CO)O1)C1CC1,x,1,-1,x,x
C[C@H]1CN([C@@H](C)CO)S(=O)(=O)c2ccc(-c3ccncc3)cc2O[C@H]1CN(C)Cc1ccc(Oc2ccccc2)cc1,x,-1,12*,x,x
SMILES,Vc quorum ag,BioA inh,TcdB GH inh,Yp Topo-I inh,VHR inh abs
O=C(C[C@H]1C[C@@H]2c3cc(NC(=O)c4ccc5c(c4)OCO5)ccc3O[C@@H]2[C@@H](CO)O1)NCc1cccc(F)c1,x,5,20*,x,x
Cn1c(SCC#N)nnc1-c1ccc2c(c1)OCO2,17*,2,x,-8,8
Nc1ccc(OC(=O)Nc2ccc(O)cc2)cc1,1,1,12*,-3,8
Cc1ccc(N/N=C/c2ccncc2)cc1,-1,3,-1,-17,57*
COc1ccccc1C(=O)NCCC(=O)N1CC=C(c2ccccc2)CC1,i,20,2,132*,x
Cc1noc(C)c1S(=O)(=O)N(C)C[C@H]1OCCCC[C@H](C)Oc2ccc(NC(=O)C3CCCCC3)cc2C(=O)N([C@@H](C)CO)C[C@H]1C,x,-1,0,x,x
C/C(=N\OCC(=O)N/N=C/c1ccccc1O)c1cccs1,33*,2,x,15,-25
CCn1c(=O)n(CC)c2cc(N3CCCC3)c(NC(=O)c3ccc(F)cc3)cc21,i,17,0,16,9
C[C@H]1CN([C@@H](C)CO)S(=O)(=O)c2ccc(-c3ccc(C#N)cc3)cc2O[C@H]1CN(C)C,x,0,1,x,x
CNC(=S)N/N=C/c1c(C(=O)OC)cnn1-c1ccc(F)cc1F,-1,0,12*,-2,10
COc1ccc(C(NC(=O)c2cc(OC)ccc2OC)c2ccccc2)cc1 (stereo not drawn),i,0,1,50*,22
Cc1noc(C)c1S(=O)(=O)Nc1ccc2c(c1)C(=O)N([C@H](C)CO)C[C@@H](C)[C@H](CN(C)C(=O)Nc1ccc3c(c1)OCO3)O2,x,0,1,x,x
O=C(C[C@@H]1CC[C@@H]2[C@H](COC[C@@H](O)CN2C(=O)c2ccccn2)O1)NC1CCC1,x,0,27*,x,x
COc1cc(CN2CCCCCC2)cc(OC)c1O,0,9,-1,1,48
CCc1ccc(NC(=O)C(CC)Sc2nc3ccsc3c(=O)n2CCC(=O)O)cc1 (stereo not drawn),i,0,0,7,-1
CC1(C)Cc2nc(Cl)c(C#N)cc2CO1,0,-1,10*,4,9
CC(Oc1ccc2c(-c3ccccc3)cc(=O)oc2c1)C(=O)N1CCOCC1 (stereo not drawn),-2,11,0,4,x
O=C(C[C@H]1CC[C@@H]2[C@H](COC[C@@H](O)CN2C(=O)c2ccccn2)O1)NC1CCC1,x,-1,15*,x,x
CCOC(=O)/C(C#N)=C\N(C)C,0,x,x,5,57*
C[C@@H]1CN([C@@H](C)CO)C(=O)c2cc(/C=C/c3ccccc3)cnc2O[C@@H]1CN(C)C(=O)c1ccc2c(c1)OCO2,x,1,2,x,x
C[C@@H]1CCCCO[C@@H](CN(C)CC2CCCCC2)[C@@H](C)CN([C@H](C)CO)C(=O)c2cc(NC(=O)Nc3cccc4ccccc34)ccc2O1,x,-3,0,x,x
CCn1c(CNC(=O)c2cccc(C)c2)nnc1SCC(=O)NC1=NCCS1,-1,2,0,0,52*
COc1cc(C(=O)Nc2scc(-c3ccc(C)cc3)c2C(=O)O)cc(OC)c1OC,0,1,9,6,4
CCCN(CCC)CCCNC(=O)c1ccc(CS(=O)(=O)c2c(Cl)cccc2Cl)o1,0,-1,1,-4,55*
CC(C)(C)OC(=O)N1CCC(c2c(C(=O)N3CCN(C(=O)c4ccco4)CC3)cnn2-c2cccc(Cl)c2)CC1,0,1,0,36,58*
COc1ccc(NC(=O)NNC(=O)c2ccc(-c3ccccc3)cc2)c(OC)c1,i,-2,-1,2,4
CCOc1ccc(C(=O)NC(C(=O)NCc2ccccc2OC)C(C)C)cc1 (stereo not drawn),0,x,0,-3,11
